Results on ten compounds are retold here after PubChem BioAssay (NCATS).

The structures appear in SMILES notation. Where “and” joins values, the source holds several entries; their conditions need not be identical. Identical values can stand only once. Results filed as inconclusive are left out. Calls of active or inactive are those of the source. Unless noted, the call rests on the fitted dose curve; in most records, active means well fitted curve in the direction sought with a large enough effect; inconclusive means small, poorly fitted or top-dose-only effect, or another doubt; inactive means no such curve, though single readings can be large; an effect the other way counts as inactive or inconclusive.

Assay [1] is described as follows: qHTS Assay for Lipid Storage Modulators (AID 1519; calls by dose curve; on activity change, negative = inhibition: on the % scale 0 is the no-effect control and ±100 the full control effect). The settings on record: Drosophila S3 cells, BODIPY lipid droplet/cell ratio, laser cytometry, cells loaded with oleic acid. In outline:
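Cells seeded at 5,000 per well were treated with compounds over a concentration series and loaded with oleic acid (400 uM, as added). Lipid droplet fluorescence (488 nm excitation, 500-530 nm channel) was read by laser-scanning cytometry and normalized to 20 uM Triacsin C.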

For assay [2], the target named is DNA repair nuclease/redox regulator APEX1 (Homo sapiens) (UniProt P27695). Nature of the assay: qHTS Validation Assay for Inhibitors of the Human Apurinic/apyrimidinic Endonuclease 1 (APE1) (AID 1705;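 further: TAMRA fluorescence gain over two minutes as APE1 cuts a quenched THF abasic duplex; on the % scale 0 is the no-effect control and ±100 the full control effect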). To be noted: purified APE1 endonuclease activity, fluorescence, titration; series mostly up to 57.1 µM. The gist of the method:
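Endonuclease activity of human APE1 is followed as dequenching when the enzyme incises a tetrahydrofuran abasic site in a short duplex labelled 5'-TAMRA/3'-BHQ-2 (50 nM final), after 15 min enzyme–compound preincubation at room temperature.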
(In general: In qHTS, concentration-response curves come from the screen itself.)

Assay [3] can be described thus: Counterscreen for APE1 Inhibitors: Fluorescent Dye Displacement Validation Assay (AID 1707). Further: potency means the concentration at half of the fitted maximal effect.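 On activity change, negative = inhibition: plate controls were ThO with dsDNA and no compound for no effect and ThO without dsDNA for full effect.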 The settings on record: fluorescent dye displacement from DNA; series mostly up to 57.1 µM. In outline: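 Counterscreen flags promiscuous DNA binders: compounds displacing ThO from duplex DNA (abasic THF site, 50 nM) reduce 540 nm emission (480 nm excitation). ThO 250 nM final; Tris-HCl pH 7.5 with NaCl, MgCl2 and Tween-20.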
In general terms: The purpose of a counterscreen is to sort out artefacts and off-target activity.

Assay [4] concerns the target Endonuclease 4 (Escherichia coli (strain K12)) (UniProt P0A6C1). Nature of the assay: Counterscreen for APE1 Inhibitors: qHTS Validation Assay for Inhibitors of Endonuclease IV (AID 1708). Further: on the % scale 0 is the no-effect control and ±100 the full control effect. To be noted: E. coli endonuclease IV, DNA cleavage fluorescence; series mostly up to 57.1 µM. In outline: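 Incision of a double-stranded 50 nM TAMRA/BHQ-2 abasic substrate was followed kinetically (525/598 nm, reads every 60 s) after 15 min enzyme–compound preincubation with 2 nM EndoIV in pH 7.5 Tris buffer with MgCl2, DTT and Tween-20; concentration-response format.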

Assay [5] in a line: qHTS for differential inhibitors of proliferation of Plasmodium falciparum line 7G8 (AID 1815).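 Further: parasite growth measured after three days of incubation.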 Further: potency means the concentration at half of the fitted maximal effect.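 On activity change, negative = inhibition: plate controls were vehicle wells for no effect and reference inhibitor wells for full effect.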 The settings on record: Plasmodium falciparum 7G8 proliferation inhibition; series mostly up to 28.7 µM.
A short description of assay [6]: qHTS for differential inhibitors of proliferation of Plasmodium falciparum line GB4 (AID 1816).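 Further: parasite growth measured after 72 h incubation.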 Further: potency means the concentration at half of the fitted maximal effect.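 On activity change, negative = inhibition: 0% = vehicle DMSO and -100% = reference inhibitor.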 To be noted: Potency: Plasmodium falciparum GB4 proliferation inhibition; series mostly up to 28.7 µM.
A short description of assay [7]: qHTS for differential inhibitors of proliferation of Plasmodium falciparum line 3D7 (AID 1876). Further: potency means the concentration at half of the fitted maximal effect. The settings on record: P. falciparum 3D7 proliferation inhibition; series mostly up to 28.7 µM.
Assay [8] can be described thus: qHTS for differential inhibitors of proliferation of Plasmodium falciparum line D10 (AID 1877).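 Further: parasites grown with compound for 72 h before DNA staining.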 Further: potency means the concentration at half of the fitted maximal effect.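 On activity change, negative = inhibition: plate controls were vehicle wells for no effect and reference inhibitor wells for full effect.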 The settings on record: series mostly up to 28.7 µM.
Assay [9] is described as follows: qHTS for differential inhibitors of proliferation of Plasmodium falciparum line Dd2 (AID 1882). Further: nearly all actives have a fitted effect of over 65% in size. Further: potency means the concentration at half of the fitted maximal effect.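 On activity change, negative = inhibition: plate controls were DMSO vehicle for no effect and 0.29 µM artemisinin for full effect.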 To be noted: Potency: Plasmodium falciparum Dd2 proliferation inhibition; series mostly up to 28.7 µM. In outline:
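SYBR Green DNA fluorescence (ex 485, em 535 nm) after overnight lysis quantifies parasite growth; compound exposure lasted 72 h at 37 C on infected red cells at 2.5% hematocrit, 0.3% parasitemia (final). Artemisinin 0.29 uM and vehicle wells define normalization.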

Assay [10] is described as follows: qHTS for differential inhibitors of proliferation of Plasmodium falciparum line W2 (AID 1883).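 Further: parasites grown with compound for 72 h before lysis and staining.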 Further: potency means the concentration at half of the fitted maximal effect.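 On activity change, negative = inhibition: 0% = vehicle wells and -100% = control inhibitor wells.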 The settings on record: Potency: Plasmodium falciparum W2 proliferation inhibition; series mostly up to 28.7 µM.
Setting [11] is: measured here: cell count channel max response.
[12] abbreviates: measured here: lipid channel max response.

DNA repair nuclease/redox regulator APEX1 (Homo sapiens), sequence (P27695 whole entry, looked up): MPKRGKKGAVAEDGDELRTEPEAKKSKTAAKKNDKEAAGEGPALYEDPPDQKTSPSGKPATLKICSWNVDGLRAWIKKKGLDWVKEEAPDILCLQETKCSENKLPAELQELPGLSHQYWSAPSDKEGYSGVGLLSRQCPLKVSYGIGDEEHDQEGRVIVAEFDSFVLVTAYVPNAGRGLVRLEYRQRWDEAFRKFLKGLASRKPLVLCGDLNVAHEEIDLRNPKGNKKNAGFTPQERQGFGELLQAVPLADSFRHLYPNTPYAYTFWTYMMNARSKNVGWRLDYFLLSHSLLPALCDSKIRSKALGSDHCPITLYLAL

In the case of `CC(N)Cc1c[nH]c2ccc(O)cc12` (centres undefined), in [1] (at 57.5 µM (top of the series)), the activity change, negative = inhibition was -0.0169% (inactive). The max response amounted to 8.43% in [1] (setting [11]) and 9.94% in assay [1] (setting [12]). Besides, the Potency entry in assay [2], in assay [3], in assay [4], in assay [5], in [6] and in assay [7] was “inactive” throughout. For the same compound, the Potency result in assay [8], in [9] and in assay [10] was “inactive” each time.
Turning to `Oc1ccc2c3c1O[C@H]1c4oc5ccccc5c4C[C@@]4(O)C(C2)N(CC2CC2)CCC314` (some centres undefined), the activity change, negative = inhibition in assay [1] (at 57.5 µM (top of the series)) was 0.729% (inactive). The max response is 69% in assay [1] (setting [11]) and 72% in [1] (setting [12]). Further, the Potency result in assay [2], in assay [3] and in assay [4] was “inactive” in each case. In addition, the Potency was 8.91 µM (active) in [5]; 3.16 µM (active) in assay [6]; 7.94 µM (active) in assay [7]; 12.6 µM (active) in assay [8]; 10 µM (active) in assay [9]; 3.16 µM (active) in assay [10].
For the compound `CN1C2CCC1CC(OC(c1ccccc1)c1ccccc1N)C2` (centres undefined), the activity change, negative = inhibition in [1] (at 57.5 µM (top of the series)) is 0.575% (inactive). Also, the results for the max response in assay [1] (setting [11]) and in assay [1] (setting [12]) were -2.6% and -1.25%, respectively. Also, the Potency entry in assay [2], in assay [3] and in [4] was “inactive” each time. In addition, the Potency is 8.91 µM (active) in [5], 5.62 µM (active) in assay [6], 11.2 µM (active) in [7] and 2.51 µM (active) in assay [10].
Regarding `CCCN(CCC)CCc1c[nH]c2ccc(C(N)=O)cc12`, the activity change, negative = inhibition in assay [1] (at 57.5 µM (top of the series)) is 1.01% (inactive). Also, the max response in assay [1] (setting [11]) was -28.4%; in assay [1] (setting [12]), -33.9%. Besides, the Potency result in [2], in [3], in assay [4], in assay [5], in assay [6] and in assay [7] was “inactive” in each case. Also, the Potency entry in assay [8] and in assay [9] was “inactive” throughout.
Consider `[N-]=[N+]=CC(=O)OCC(N)C(=O)O` (centres undefined), for which the activity change, negative = inhibition in assay [1] (at 57.5 µM (top of the series)) is 10.5% (inactive). Further, the max response in assay [1] (setting [11]) is 14.1%; in assay [1] (setting [12]), 29.9%.
In the case of `Cc1cc(C)cc(C(=O)OC2C[C@H]3CC[C@@H](C2)N3C)c1` (some centres undefined), the activity change, negative = inhibition in assay [1] (at 57.5 µM (top of the series)) is 3% (inactive). The max response is -0.988% in [1] (setting [11]) and 4.22% in assay [1] (setting [12]).
With `CC(=O)c1c(O)c(C)c(O)c(Cc2c(O)c3c(c(C(=O)/C=C/c4ccccc4)c2O)OC(C)(C)C=C3)c1O`, the activity change, negative = inhibition in assay [1] (at 57.5 µM (top of the series)) is 1.99% (inactive). The max response in assay [1] (setting [11]) worked out at 24.5%; in assay [1] (setting [12]), 25.8%. The Potency result in assay [2] and in [4] was “inactive” in each case. Further, the Potency in [3] is 2.24 µM (active); in [5], 3.16 µM (active); in assay [6] it was 3.16 µM (active); in assay [7], 3.98 µM (active); in assay [8], 10 µM (active); in [9] it was 7.94 µM (active). Also, the Potency in assay [10] is 3.55 µM (active).
Regarding `NC(N)=NOCC[C@H](N)C(=O)O`, the activity change, negative = inhibition in [1] (at 25.7 µM (top of the series)) was -2.42% (inactive); in [1] (at 57.5 µM (top of the series)) it was -0.661% (inactive) and -1.31% (inactive). Further, the max response in assay [1] (setting [11]) was -2.62% and 0.126% and 38.5%; in assay [1] (setting [12]), -6.68% and -0.879% and 37%. Also, the Potency result in assay [2], in assay [4], in assay [5], in [6], in [7] and in [8] was “inactive” in each case. Further, the Potency result in assay [9] was “inactive”.
For `C[C@@H](Cc1ccccc1)NCCC(c1ccccc1)c1ccccc1`, the activity change, negative = inhibition in assay [1] (at 25.7 µM (top of the series)) was -10.7% (inactive). For the same compound, the max response in assay [1] (setting [11]) was -11.9%; in assay [1] (setting [12]) it was -23.1%.
For the compound `Cc1[nH]c2ccc(O)cc2c1CCN`, the activity change, negative = inhibition in [1] (at 57.5 µM (top of the series)) is -0.216% (inactive). Also, the figures for the max response in [1] (setting [11]) and in assay [1] (setting [12]) were -4.56% and -4.28%, respectively. Also, the Potency result in [2], in assay [3], in assay [4], in [5], in assay [6] and in [7] was “inactive” each time. Further, the Potency entry in assay [8], in [9] and in assay [10] was “inactive” throughout.
